# JMJD2A Tudor: inhibitors of human JMJD2A Tudor domain; AlphaScreen JMJD2A-Tudor / H3K4me3 peptide binding; Potency, µM (titrated, usually from 114 µM), for the others: top-dose activity change, negative = inhibition, usual class: inhibitors; 390,000 compounds, 4.4% hits; also: % is scaled to controls: 0 for no effect and ±100 for the full control effect; nearly all actives have a fitted effect of over 50% in size
# L3MBTL1 block: L3MBTL1 (human) inhibition. 230,000 compounds, 0.66% hits. Potency, µM (highest dose often 57.1 µM), inactives show at the top dose activity, negative = inhibition, hits mostly inhibitors. AlphaScreen L3MBTL1–H3K9me1 peptide binding. Q9Y468; also: % is scaled to controls: 0 for no effect and ±100 for the full control effect; nearly all actives have a fitted effect of over 60% in size
#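 AlphaScreen proximity signal between nickel-chelate acceptor and streptavidin donor beads (final 10 ug/mL) reports binding of 50 nM L3MBTL1 to 75 nM biotin-H3 K9me1 peptide; complex incubated with compounds 30 min at room temperature; cefsulodin titration as control.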
# HP1b chromo inh: blocks HP1-beta chromodomain binding to methylated histone tails. P83916. AlphaScreen HP1-beta / biotin-H3K9me3 peptide binding. Potency, µM (doses to about 114 µM), inactives show top-dose activity change, negative = inhibition, most hits filed as inhibitors. 390,000 compounds, 0.56% hits. AID 540317; also: nearly all actives have a fitted effect of over 70% in size
# Target sequence (P83916 whole entry, looked up): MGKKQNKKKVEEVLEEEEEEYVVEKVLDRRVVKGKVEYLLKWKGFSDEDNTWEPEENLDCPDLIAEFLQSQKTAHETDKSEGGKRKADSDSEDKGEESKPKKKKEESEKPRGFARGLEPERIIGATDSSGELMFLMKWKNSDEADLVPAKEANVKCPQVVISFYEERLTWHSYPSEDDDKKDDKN
#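 Compound inhibition of the preformed complex between 50 nM HP1-beta and 50 nM biotinylated H3K9me3 peptide was read by AlphaScreen. Buffer was PBS pH 7.4 with 0.01% Tween-20. Incubations ran 30 min at room temperature, with 10 ug/mL donor/acceptor beads.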
# G9a block: inhibitors of human histone lysine methyltransferase G9a. G9a H3K9 monomethylation, AlphaScreen, 2 h. Potency, µM (titrated, usually from 102 µM), for the others: top-dose activity, negative = inhibition, usual class: inhibitors. 350,000 compounds, 8.8% hits. AID 504332; also: % is scaled to controls: 0 for no effect and ±100 for the full control effect; nearly all actives have a fitted effect of over 75% in size
# Target sequence (Q96KQ7 913-1193 limits assumed): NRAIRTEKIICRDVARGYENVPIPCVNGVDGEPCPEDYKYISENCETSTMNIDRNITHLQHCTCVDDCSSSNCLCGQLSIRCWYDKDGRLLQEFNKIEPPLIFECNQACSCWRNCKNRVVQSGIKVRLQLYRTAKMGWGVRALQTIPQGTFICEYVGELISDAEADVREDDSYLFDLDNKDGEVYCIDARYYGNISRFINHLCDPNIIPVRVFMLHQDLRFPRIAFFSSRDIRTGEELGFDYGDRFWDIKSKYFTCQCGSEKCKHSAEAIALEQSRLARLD
#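 Methyltransferase reactions run at room temperature for 2 h (20 nM enzyme, 500 nM biotin-H3K9 peptide, 20 uM SAM) after a 15 min compound preincubation; product detected by AlphaScreen beads and anti-H3K9me1 antibody.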
# BAZ2B block: inhibitors of human BAZ2B bromodomain; Q9UIF8; AlphaScreen BAZ2B-H3K14Ac peptide displacement; Potency, µM (top dose mostly 114 µM), for inactives: at the highest dose activity change, negative = inhibition, actives largely listed as inhibitors; 360,000 compounds, 4.4% hits; also: % is scaled to controls: 0 for no effect and ±100 for the full control effect; nearly all actives have a fitted effect of over 60% in size
#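 Protein-peptide AlphaScreen: BAZ2B 50 nM, b-H3K14Ac 50 nM, 1x PBS pH 7.4 + 0.01% Tween-20. Preincubation 30 min RT; cpd 30 min RT (top 110 uM); beads 20 min RT, light-protected.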
# Active calls of the source: *; ? = inconclusive; nt = no result shown; [ ] = remark or other dose. An excerpt weighted towards active compounds, which were near 11% of everything screened. Calls follow the shape of the dose curve; as a rule, active = well fitted inhibition curve with a large enough effect; inconclusive = small, poorly fitted or top-dose-only effect; inactive = no such curve, though single readings can be large or run the other way. Potency is read from the fitted curve at half-maximal effect.
SMILES,JMJD2A Tudor,L3MBTL1 block,HP1b chromo inh,G9a block,BAZ2B block
Cc1occc1-c1n[nH]c(=S)n1C,-6.8%[11.4 µM],14.8%,?,35.5µM*,-12.6%
CC(C)c1cc2c(c(O)c1O)[C@@]13CCCC(C)(C)C1CC2OC3=O (some centres undefined),39.8µM*,nt,?,0.891µM*,-38.4%
Cc1ccc(-c2nc(CNC(=O)Nc3ccccc3)c(C)o2)cc1,-15.9%,nt,16.1%,10.4%[59 µM],-13.7%
Cc1cccnc1NC(=O)c1ccc(NS(=O)(=O)c2ccc3[nH]c(=O)[nH]c3c2)cc1,-6.9%,2.8%,18.1%,10.5%,11.4%
CCCC(C)c1nnc(NC(=O)C(=O)OCC)s1 (centres undefined),17.8µM*,-8.0%[11.4 µM],?,?,56.2µM*
COc1ccc(Oc2ncc3nc(-c4cccs4)c(=O)n(CCC#N)c3n2)cc1,nt,nt,nt,1.0%[0.501 µM],nt
Clc1cccc(OCCN2CCCC2)c1,-9.5%,-0.9%,26.2%,?,-0.6%
Cc1cccc(NC(=O)c2sc(-n3nc(C)c(CCC(C)C)c3C)nc2C)c1,-0.7%,nt,46.1%,?,-3.2%
COc1ccc2nc(-c3cccc(F)c3)sc2c1,13.8%,nt,nt,nt,nt
C=CCNCCOc1cccc(Br)c1,-16.4%,10.8%,17.8%,?,7.7%
COC(=O)c1[nH]c2cc(OC)ccc2c1N,?,-1.8%,-5.8%,3.55µM*,-28.1%
C#CCOCCOCCOCCNc1nc(N2CCN(C(=O)[C@H]([C@@H](C)CC)n3cc(CCCN=C(N)N)nn3)CC2)nc(N2CCN(C(=O)[C@H](CCCCN)n3cc(CCC(=O)O)nn3)CC2)n1,-14.1%,4.4%,56.9%,50.1µM*,-36.4%
CC(C)[C@H](NC(=O)c1ccccc1F)C(=O)NCc1ccc(S(N)(=O)=O)cc1,5.6%,nt,28.5%,14.6%,6.9%
CCOc1cc(-c2nnc(NC(=O)c3ccco3)o2)cc(OCC)c1OCC,-24.1%,7.6%,16.3%,37.4%[59 µM],10.0%
COc1cc(-c2nnc(NC(=O)c3ccco3)o2)cc(OC)c1OC,?,-3.9%,19.2%,?,79.4µM*
O=C(Nc1nnc(C2=COCCO2)o1)c1cccc(C(F)(F)F)c1,-4.1%,nt,51.4%,-1.0%,?
CN1C(=O)C(=C2CCCCCC2)SC1=S,1.0%,-1.9%,75.2%,44.7µM*,1.9%
O=C(O)CC12CSc3[nH]c(=O)sc3C1c1ccccc1OC2=O (centres undefined),nt,nt,nt,50.1µM*,-5.8%
CCN(CC)c1ccc(/C=N/Nc2ccc(C)cc2)c(O)c1,-1.4%,?,20.5%,1.78µM*,44.7µM*
O=C(CCN1C(=O)/C(=C/c2cccs2)SC1=S)Nc1cccc(O)c1,?,nt,-37.8%,25.8%,-18.5%
COC(=O)COc1ccc(S(=O)(=O)Nc2cc(OC)ccc2OC)cc1,nt,22.2%,nt,-27.3%[2.33 µM],36.3%
NS(=O)(=O)c1ccc(CCNC(=O)c2ccc3nccnc3c2)cc1,39.8µM*,15.8µM*,70.8µM*,nt,nt
Cc1nc2ccccc2n1CCc1nc2c3ccccc3nc(SCc3ccccc3F)n2n1,-15.3%,nt,8.2%,0.8%[59 µM],0.5%
CN(C)CCCn1c(SCC(=O)Nc2nc(-c3cccc(Br)c3)cs2)nc2ccccc2c1=O,39.8µM*,nt,?,?,?
COCCn1c(SCC(=O)Nc2ccc(F)c(Cl)c2)nc2c(oc3ccccc32)c1=O,-23.3%,nt,8.2%,-8.8%[59 µM],-2.6%
CCOC(=O)c1c(C)oc2c1c(C(c1cccnc1)N1CCOCC1)c(O)c1ccccc12 (centres undefined),79.4µM*,-15.1%,?,3.98µM*,39.8µM*
Cc1ccc2c(c1)C1(C=CC(=O)C=C1)CC(=O)N2C,-22.1%,nt,25.3%,nt,nt
CCCN(CCC)CCCNC(=O)Cn1ncn2c(cc3sc(CC)cc32)c1=O,1.1%,nt,13.1%,-20.2%[59 µM],-2.2%
O=C(NCc1ccccc1Cl)C1CCN(S(=O)(=O)Cc2ccccc2)CC1,-7.6%,nt,38.7%,?,-5.1%
